PubChem BioAssay (NCI)
About 83,000 compounds went through this panel and 20% of them were active in at least one assay; those are over-represented in the sample as a whole.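 Compound tested at a single concentration for 48 hours in 96-well plates; a percent growth value below 10 was scored as active.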 Unmarked numbers belong to inactive results. Activity calls are given as the source filed them.

Experiments:
Assay in all cases: NCI-60 one-dose screen, 48 h (100 = growth as untreated, 0 = no growth, -100 = all killed)
DU-145 prostate = conditions: 10 µM unless noted
K-562 leukemia = conditions: 10 µM unless noted
MALME-3M melanoma = conditions: 10 µM unless noted
MDA-MB-231 breast = conditions: 10 µM unless noted
RXF 393 renal = conditions: 10 µM unless noted
SF-268 CNS = conditions: 10 µM unless noted
SF-295 CNS = conditions: 10 µM unless noted
SF-539 CNS = conditions: 10 µM unless noted
UACC-257 melanoma = conditions: 10 µM
M14 melanoma = conditions: 10 µM unless noted
HCT-15 colon = conditions: 10 µM unless noted
HT29 colon = conditions: 10 µM unless noted
SNB-75 CNS = conditions: 10 µM unless noted
SNB-19 CNS = conditions: 10 µM unless noted
U251 CNS = conditions: 10 µM unless noted
PC-3 prostate = conditions: 10 µM unless noted
SK-MEL-5 melanoma = conditions: 10 µM unless noted
UACC-62 melanoma = conditions: 10 µM unless noted
LOX IMVI melanoma = conditions: 10 µM unless noted
SK-MEL-28 melanoma = conditions: 10 µM unless noted

SMILES	growth (DU-145 prostate)	growth (K-562 leukemia)	growth (MALME-3M melanoma)	growth (MDA-MB-231 breast)	growth (RXF 393 renal)	growth (SF-268 CNS)	growth (SF-295 CNS)	growth (SF-539 CNS)	growth (UACC-257 melanoma)	growth (M14 melanoma)	growth (HCT-15 colon)	growth (HT29 colon)	growth (SNB-75 CNS)	growth (SNB-19 CNS)	growth (U251 CNS)	growth (PC-3 prostate)	growth (SK-MEL-5 melanoma)	growth (UACC-62 melanoma)	growth (LOX IMVI melanoma)	growth (SK-MEL-28 melanoma)
CNC(=O)c1cc(Oc2ccc3nc(NC(=O)c4ccc(CN5CCCN(C)CC5)c(C(F)(F)F)c4)sc3c2)ccn1	40.2%	-39.9% (active)	-69.7% (active)	-21.9% (active)	-46.4% (active)	58%	-34.8% (active)	-82.5% (active)	-88.4% (active)	-88% (active)	-21.4% (active)	-75.5% (active)	47.5%	7.5% (active)	1.82% (active)	22.2%	-59.9% (active)	-7.16% (active)	-81.9% (active)	-74% (active)
C#C[C@]1(O)CC[C@H]2[C@@H]3CC=C4c5sc(-c6ccc(OC)cc6)nc5CC[C@]4(C)[C@H]3CC[C@@]21C	76.9%	14.5%	51%	72.3%	-46.3% (active)	58.9%	-36.6% (active)	18.1%	30.3%	36.4%	46.9%	46.6%	22.9%	63.6%	42.7%	28.2%	85.1%	33.2%	45%	4.22% (active)
CC(C)SC1=NC(=C(C(=N1)NC2=ClC=CC=C2)C#N)C3=CC=CC=C3	81.2%	59.6%	65.4%	78.9%	69.3%	78.4%	52.8%	44.9%	100%	89.1%	63%	80.5%	26.5%	69.5%	49.7%	78.2%	91.2%	84%	70%	87.7%
IP(CCCSc1n(Cc2ccc3ccccc3c2)c(-c2ccccc2)c(-c2ccccc2)[n+]1Cc1ccc2ccccc2c1)(c1ccccc1)(c1ccccc1)c1ccccc1	34.7%	25.3%	14.6%	32.5%	99.7%	23.8%	31.8%	35.3%	4.7% (active)	51.5%	94.5%	2.7% (active)	43%	16.6%	10.3%	32.1%	67.6%	26.6%	8% (active)	32.8%
COc1cc(-c2nc(SCc3ccc(C)cc3)[nH]c(=O)c2C#N)ccc1OCc1ccccc1	106%	87.9%	94.5%	104%	108%	97.6%	106%	101%	96.9%	105%	97.9%	109%	96.6%	97.2%	102%	107%	87.8%	97.8%	114%	101%
CC1(C)CC[C@]2(C(=O)O)CC[C@]3(C)C(=CCC4[C@@]5(C)C[C@@H](O)[C@@H]6OC(c7ccccc7O)OC[C@@]6(C)C5CC[C@]43C)C2C1 (stereo not given in full)	44.1%	40.6%	83.9%	82.5%	76.9%	56%	30.2%	63.7%	93.7%	43.3%	29.8%	44.1%	72.6%	59.2%	28.6%	62.9%	63.4%	82.4%	27%	84.7%
C#C[C@]1(O)CC[C@H]2[C@@H]3CC=C4c5sc(C6CC6)nc5CC[C@]4(C)[C@H]3CC[C@@]21C	92.3%	35.3%	107%	91.3%	5.22% (active)	86.5%	43.7%	66.4%	78.9%	77.9%	50.4%	70.2%	94.8%	90%	66.3%	67.2%	93.5%	67.7%	62.6%	69.3%
Clc1ccc(-c2nc3ccc(/C(=N\N=C\c4ccccc4)c4ccccc4)cc3[nH]2)cc1	92.5%	53.6%	97.6%	95.8%	90.1%	92.5%	80.7%	92.7%	101%	77.4%	72%	71.7%	113%	93.8%	88.4%	62.2%	86.7%	88.8%	84.6%	90.6%
c1ccc(-c2n(Cc3ccc4ccccc4c3)c3c4ccccc4c4ccccc4c3[n+]2Cc2ccc3ccccc3c2)cc1	-94.4% (active)	-45% (active)	-81.4% (active)	-79% (active)	-83.2% (active)	-63.6% (active)	-87.1% (active)	-81.8% (active)	-38.2% (active)	-64.6% (active)	-76.7% (active)	-67.2% (active)	-54.3% (active)	-88.5% (active)	-78.7% (active)	-78.6% (active)	-98.5% (active)	-87.6% (active)	-86.2% (active)	-87.3% (active)
CCOC(=O)/C=c1\sc2n(c1=O)C1C(NN=2)N(CC)C(=O)N1CC (stereo not given)	75.3%	24.1%	49.1%	66.8%	70.2%	81.1%	46%	54.4%	71.5%	44.7%	31%	26.4%	52.2%	54.2%	68.9%	55.7%	54%	39%	53.5%	71.9%
COC(=O)Nc1ccc(-c2nc(-c3cccc(O)c3)c(-c3ccnc(Br)c3)[nH]2)cc1	62.1%	27.9%	54.1%	56.6%	-4.89% (active)	72.6%	27.8%	52.6%	58.5%	48.9%	51%	73.7%	3.12% (active)	56.2%	47%	23.7%	61.2%	23.7%	38%	58.7%
CC(C)Sc1nc(NC2CC2)c(C#N)c(-c2ccccc2)n1	99.1%	87.6%	57.1%	82%	77.5%	95.8%	72%	82.2%	102%	95.1%	92.4%	91.1%	34.7%	90%	85.1%	92.5%	100%	87.6%	67.9%	98.7%
CCOC(=O)c1c(NC(=O)c2ccc(F)cc2F)sc2c1CCC(=O)C2	94.9%	86.7%	118%	97.2%	117%	91.9%	95.1%	79.3%	102%	111%	80.6%	103%	94.3%	67.2%	53.5%	93.7%	98.5%	83.4%	80.7%	112%
CCNC(=O)Oc1ccc(/C(=C(/C)c2ccccc2)c2ccc(OCCN3CCCC3)cc2)cc1	89.5%	11.3%	30%	66.7%	54.6%	80.3%	60.5%	49.7%	-3.88% (active)	24.3%	46.5%	9.61% (active)	79.4%	79%	58.6%	64.2%	25.4%	83.4%	18.4%	56.2%
CC(C)(C)n1nnnc1C(Nc1nccs1)c1cc2cccc3ccc4cccc1c4c32 (stereo not given)	107%	102%	97%	99.3%	92.1%	100%	93.1%	92.9%	100%	106%	93.2%	104%	95.7%	88.8%	89.3%	90.1%	94%	48.8%	96.3%	101%
